According to PubChem BioAssay (EPA / NIEHS):
Records with an inconclusive call do not appear. Activity calls are given as the source filed them. How the source made its calls: active means hit-call score of the fitted dose curve at least 0.9, where 1 is the maximum; inconclusive means response in the unintended direction; inactive means score below 0.9.

experiment: TOX21_PR_BLA_Followup_Antagonist_viability: Viability Assessment in the Tox21 HEK293 Progesterone Receptor (PR) Antagonism Beta-lactamase Follow-Up Assay (AID 2283936);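 further: hits lower the luminescence signal meaning cytotoxicity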
Summary of the method: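 PR-UAS-bla HEK293T cells (3,000/well, 2% charcoal-stripped FBS) given compound plus R5020 agonist, 16 h at 37C. CellTiter-Glo added after bla read, 30 min at room temperature; luminescence loss indicates cytotoxicity.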

SMILES | outcome
CC(C)C[C@H](NC(=O)[C@H](Cc1ccccc1)NC(=O)c1cnccn1)B(O)O | inactive
O=C(Nc1ccc(Cl)c(Cl)c1)C1CC1 | inactive
Oc1ccc(N=Nc2ccccc2)cc1 | inactive
COC(=O)C1=C(C)NC(C)=C(C(=O)OCCN2CCN(C(c3ccccc3)c3ccccc3)CC2)C1c1cccc([N+](=O)[O-])c1 (configuration not stated) | inactive
N#C/C(=C1/SC[C@@H](c2ccc(Cl)cc2Cl)S1)n1ccnc1 | inactive
C[C@]12C=CC(=O)C=C1[C@@H](F)C[C@@H]1[C@@H]2[C@@H](O)C[C@@]2(C)[C@H]1CC[C@]2(O)C(=O)CO | inactive
O=C1Nc2ccc(Cl)cc2[C@@](C#CC2CC2)(C(F)(F)F)O1 | inactive
CC(=O)Oc1ccc2c(c1)CC[C@@H]1[C@@H]2CC[C@]2(C)[C@@H](O)CC[C@@H]12 | inactive
CC(C)C[C@H](NC(=O)[C@H](CCc1ccccc1)NC(=O)CN1CCOCC1)C(=O)N[C@@H](Cc1ccccc1)C(=O)N[C@@H](CC(C)C)C(=O)[C@@]1(C)CO1 | inactive
NC(=O)n1c(O)c(C(=O)c2cccs2)c2cc(Cl)ccc21 | inactive
CCC(=C(CC)c1ccc(O)cc1)c1ccc(O)cc1 | inactive
C#C[C@]1(O)CC[C@H]2[C@@H]3CCc4cc(OC5CCCC5)ccc4[C@H]3CC[C@@]21C | inactive
Cc1ccc(/C=N/n2c(-c3ccccc3)csc2=S)cc1 | inactive
COC(=O)C1=C(C)NC(COC(N)=O)=C(C(=O)OC(C)C)C1c1cccc(Cl)c1Cl (configuration not stated) | inactive
COC(=O)C1=C(C)NC(C)=C(C(=O)OCC(C)=O)C1c1ccccc1[N+](=O)[O-] (configuration not stated) | inactive
COCCOC(=O)C1=C(C)NC(C)=C(C(=O)OC/C=C/c2ccccc2)C1c1cccc([N+](=O)[O-])c1 (configuration not stated) | inactive
C=C1C(CCl)(CCl)C2(Cl)C(Cl)C(Cl)C1(Cl)C2(Cl)Cl (configuration not stated) | inactive
